Results reported in PubChem BioAssay (Tox21).
Inconclusive results are not listed. Entries that show only a call come without a potency. The source made the active and inactive calls. Calls come from the whole dose curve; as a rule, active = well fitted cell-killing curve with a large enough effect in the repeat runs; inconclusive = weak or mixed curves, or effect the other way; inactive = flat fitted curve, though single readings scatter.

Experiment: qHTS assay to identify small molecule agonists of the sonic hedgehog signaling (Shh) pathway - cell viability counter screen (AID 1259366); note: nearly all actives have a fitted effect of over 50% in size
Settings: NIH/3T3 Gli1-Luc viability, CellTiter-Fluor, 24 h; series mostly up to 92.4 µM
In short: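 Same-well cytotoxicity read. Gli1-Luc reporter 3T3 cells; compounds 24hr, 37C/5% CO2; CellTiter-Fluor fluorescence.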
Potency is the fitted concentration of half-maximal effect.

Row | Structure (SMILES) | Potency
1 | O=C1NC(=O)C2CC=CCC12 (stereo not drawn) | inactive
2 | CN(C)C(=O)Oc1ccc[n+](C)c1 | inactive
3 | C[N+]12CCC(CC1)C(OC(=O)C(O)(c1ccccc1)c1ccccc1)C2 (stereo not drawn) | inactive
4 | CC1=CCC(O)(C(C)C)CC1 (stereo not drawn) | inactive
5 | c1coc(CNc2ncnc3nc[nH]c23)c1 | inactive
6 | Cc1onc(-c2c(Cl)cccc2Cl)c1C(=O)Cl | inactive
7 | CCCC(=O)O[C@]1(C(=O)CC)CC[C@H]2[C@@H]3CCC4=CC(=O)CC[C@]4(C)[C@H]3[C@@H](O)C[C@@]21C | inactive
8 | NCCCC[C@H](N[C@@H](CCc1ccccc1)C(=O)O)C(=O)N1CCC[C@H]1C(=O)O | inactive
9 | CC(=O)O[C@@]12CO[C@@H]1C[C@H](O)[C@@]1(C)C(=O)[C@H](O)C3=C(C)[C@@H](OC(=O)[C@H](O)[C@@H](NC(=O)OC(C)(C)C)c4ccccc4)C[C@@](O)([C@@H](OC(=O)c4ccccc4)[C@H]21)C3(C)C | 6.68 µM (active)
10 | CCCCCCCCN1CCCC1=O | inactive
11 | Nc1ccn([C@@H]2O[C@H](CO)[C@@H](O)C2(F)F)c(=O)n1 | inactive
12 | NC(=O)N1c2ccccc2CC(=O)c2ccccc21 | inactive
13 | CCCCOCCOC(=O)COc1cc(Cl)c(Cl)cc1Cl | inactive
14 | COc1cc2c(cc1OC)-c1cc3ccc(OC)c(OC)c3c[n+]1CC2 | inactive
15 | CC(C)COC(=O)c1ccc(N)cc1 | inactive
16 | CC(COc1ccccc1)NN (stereo not drawn) | inactive
17 | C[N+]1(C)[C@@H]2CC(OC(=O)[C@H](CO)c3ccccc3)C[C@H]1[C@@H]1O[C@@H]12 (stereo partly drawn) | inactive
18 | COC(=O)Nc1ccc(Cl)c(Cl)c1 | inactive
19 | CC(C)c1ccc2ncccc2c1 | inactive
20 | CC(=O)Nc1ccc(OCC(O)CNC(C)C)cc1 (stereo not drawn) | inactive
21 | CCCCCC(=O)OCCc1ccccc1 | inactive
22 | CN1CC(=O)N/C1=N/C(=O)Nc1cccc(Cl)c1 | inactive
23 | Cc1nc2ccc(CN(C)c3ccc(C(=O)N[C@@H](CCC(=O)O)C(=O)O)s3)cc2c(=O)[nH]1 | inactive
24 | O=S(=O)(O)c1cc(O)c(O)c(S(=O)(=O)O)c1 | inactive
25 | CCOC(=O)CCC(=O)OCC | inactive
26 | CC(C)(C#N)Nc1nc(Cl)nc(NC2CC2)n1 | inactive
27 | O=[N+]([O-])c1ccc(/C=N\O)o1 | inactive
28 | CCCOC(=O)CC | inactive
